Active and inactive are the calls of the source. Rule for the calls: active = hit-call score of the fitted dose curve at least 0.9, where 1 is the maximum; inactive = score below 0.9.
Experiment: ATG_PXRE_CIS: Attagene CIS-FACTORIAL HepG2 Assay for human Pregnane X Receptor Element (PXRE) (AID 2282957)
Conditions: HepG2 Attagene CIS-FACTORIAL PXRE reporter, mRNA; actives raise or lower the signal
Protocol: ATG_CIS is a cell-based, multiplexed-readout assay that uses HepG2, a human liver cell line, with measurements taken at 24 hours after chemical dosing in a 24-well plate.ATG_PXRE_CIS is one of 52 assay component(s) measured or calculated from the ATG_CIS assay. It is designed to make measurements of mRNA induction, a form of inducible reporter, as detected with fluorescence intensity signals by Reverse transcription polymerase chain reaction (RT-PCR) and Capillary electrophoresis technology.Data from the assay component ATG_PXRE_CIS was analyzed into 1 assay endpoint. This assay endpoint, ATG_PXRE_CIS, was analyzed with bidirectional fitting relative to DMSO as the negative control and baseline of activity. Using a type of inducible reporter, measures of mRNA for gain or loss-of-signal activity can be used to understand the reporter gene at the transcription factor-level as they relate to the gene NR1I2. Furthermore, this assay endpoint can be referred to as a primary readout, because this assay has produced multiple assay endpoints where this one serves a reporter gene function. To generalize the intended target to other relatable targets, this assay endpoint is annotated to the nuclear receptor intended target family, where the subfamily is non-steroidal.
Human liver HepG2 cells are transiently transfected with multiple reporter transcription units (MRTUs) in 6-well plates using FuGene 6 reagent (Roche; 3 ml FuGene/1 mg DNA). The MRTU constructs are regulated by a cis-regulating element (promoter). […] A major difference between the CIS and TRANS system is that in CIS activities of endogenous TFs are measured, whereas the TRANS assay evaluates changes in activities of exogenous, chimeric NR-Gal4 proteins. […] At the end of 24 hour incubation, total RNA was isolated using TriZol reagent (Invitrogen). The isolated RNA is then reverse-transcribed using oligo(dT) primer and Mo-MLV reverse transcriptase (Invitrogen) with DNAse I (Ambion) treatment for 30 min. The one-tenth of the produced cDNA was amplified by PCR using Taq DNA polymerase (Invitrogen) and two reporter sequence-specific primers. The PCR products were fluorescently labeled by primer extension with 6-arboxyfluorescein (6-FAM) 5'-labeled reporter sequence-specific primer (2 min at 95 C, 20 s at 68 C and 10 min at 72 C) and these products were digested with 5U of HpaI (New England Biolabs) for 2h at 37 C. The fragments were purified using Qiaquick PCR columns (Qiagen), analyzed on an ABI 3130xL genetic analyzer (Applied Biosystems) with peak positions identified by using a set of X-rhodamine (ROX)-labeled MapMarker1000 molecular weight standards (BioVentures). The raw capillary electrophoresis data was processed using Attagraph software (Attagene).

Structure (SMILES)	outcome	AC50
N#Cc1ccc(C(c2ccc(C#N)cc2)n2cncn2)cc1	inactive	
CCOC(=O)c1ccc(C)cc1		56.8 µM (active)
CCCCCCCCCCCCc1ccc(O)cc1		1.53 µM (active)
CCCCCC1=CCCC1=O		27.4 µM (active)
Cc1c(Cl)cccc1Cl	inactive	
CCCCCCCC(=O)OCC	inactive	
[Cl][Sc]([Cl])[Cl]	inactive	
CCCCCCCO		39.1 µM (active)
COC(Cc1ccccc1)OC	inactive	
Nc1ccnc(=O)[nH]1	inactive	
CCCCCOC(=O)CCCCC	inactive	
CC(C=O)c1ccccc1 (stereo not given)		6.81 µM (active)
O=C(OCc1ccccc1)c1ccc(O)cc1		26.8 µM (active)
CCOC(=O)/C=C\C(=O)OCC	inactive	
CC(C)(C)NC(=O)[C@H]1CC[C@H]2[C@@H]3CC[C@H]4NC(=O)C=C[C@]4(C)[C@H]3CC[C@]12C		14.1 µM (active)
COc1ccc(C(=O)/C(Br)=C\C(=O)O)cc1	inactive	
CC(=O)CCC1=C(C)CCCC1(C)C		4.36 µM (active)
CC(C)c1cccc(C(C)C)c1N		29.5 µM (active)
CCCCCCC=O	inactive	
CCCCC(C=O)CC (stereo not given)	inactive	

Structure (SMILES)	outcome	AC50
CC1OC(=O)C(C)OC1=O (stereo not given)	inactive	
O=C(O)c1cc(O)c2ccccc2c1O		0.944 µM (active)
O=C(O)/C=C/c1ccccc1	inactive	
CC(C)CCCCCOC(=O)CS		11.8 µM (active)
CCCCNS(=O)(=O)c1ccc(C)cc1		27.5 µM (active)
CC(CCC(=O)O)(c1ccc(O)cc1)c1ccc(O)cc1		27.5 µM (active)
CC(=O)c1ccccc1O	inactive	
COC(OC)(C(=O)c1ccccc1)c1ccccc1		2.19 µM (active)
CCCCCCOC(=O)CCCCC(=O)OCCCCCC		19.8 µM (active)
CC(C)=NNC(N)=S	inactive	
CCCSSCCC	inactive	
CC1(C)CC(O)CC(C)(C)N1[O]	inactive	
CO[Si](CCCS)(OC)OC	inactive	
C=C(C)C1CC=C(C)C(OC(C)=O)C1 (stereo not given)	inactive	
CCCCC(=O)O	inactive	
CCc1cccc(C)c1N		47.7 µM (active)
CC1CCC(C(C)(C)S)C(=O)C1 (stereo not given)		2.13 µM (active)
CCOC(=O)CC(=O)c1ccccc1		10.4 µM (active)
CC(CC=O)CC(C)(C)C (stereo not given)		8.08 µM (active)
CC(=O)OC/C=C(/C)CCC=C(C)C	inactive	
